The values below come from paper PMC7862700, “An all-to-all approach to the identification of sequence-specific readers for epigenetic DNA modifications on cytosine”.

What all share (experiment): DAPPL (digital affinity profiling via proximity ligation, sequencing); 10 mM Tris-HCl pH 7.5, 50 mM NaCl, 1 mM DTT, 4% glycerol, room temperature, 30 min; GST-TFs on glutathione beads, 16-mer random dsDNA library, 0.1% formaldehyde crosslink after washing; high values mean tight binding
The target in one assay is T1, FEV (Homo sapiens, UniProt Q99581 1-238).
T1 sequence: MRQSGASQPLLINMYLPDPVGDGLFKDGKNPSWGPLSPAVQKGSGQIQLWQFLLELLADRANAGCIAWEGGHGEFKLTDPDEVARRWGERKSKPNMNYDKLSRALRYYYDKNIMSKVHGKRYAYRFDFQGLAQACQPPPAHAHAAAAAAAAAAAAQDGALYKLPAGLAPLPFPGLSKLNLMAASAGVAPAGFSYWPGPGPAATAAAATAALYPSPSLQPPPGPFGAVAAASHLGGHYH
Conditions: protein: recombinant; tags: N-terminal GST; dsDNA, one strand shown. The method in brief:
(§1)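 Sequencing on an Illumina NextSeq500 followed washing, crosslinking with 0.1% formaldehyde, proximity ligation (BsaI/T4 ligase, 1 h, 37 °C) and PCR amplification of pools that had been incubated for 30 min at room temperature with 200 nmole of a random double-stranded 16-mer DNA library in Tris/NaCl/DTT/glycerol buffer. Each pool held DNA-barcoded human transcription factors, expressed in yeast as GST fusions and captured on glutathione beads, plus a tag-only sample. Binding signal is a hexamer's read frequency for a factor divided by its frequency in the tag-only sample.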

For the next assay, the target named is ETV5 (Homo sapiens, UniProt P41161 1-510). The note with it: protein: recombinant; tags: N-terminal GST; dsDNA, one strand shown. The method in brief: as §1
A further assay addresses HSF1 (Homo sapiens, UniProt Q00613 1-529). Conditions: protein: recombinant; tags: N-terminal GST; chain copies: 3; dsDNA, one strand shown. The method in brief: as §1
A further assay has as its target T2, SPIC (Homo sapiens, UniProt Q8N5J4 1-248).
T2 sequence: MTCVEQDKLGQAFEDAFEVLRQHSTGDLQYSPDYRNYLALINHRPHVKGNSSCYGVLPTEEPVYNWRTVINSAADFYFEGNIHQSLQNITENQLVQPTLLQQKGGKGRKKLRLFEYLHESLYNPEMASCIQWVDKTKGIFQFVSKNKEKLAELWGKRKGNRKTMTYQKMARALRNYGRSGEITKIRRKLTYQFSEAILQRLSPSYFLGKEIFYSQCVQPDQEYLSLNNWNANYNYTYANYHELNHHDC
Conditions: protein: recombinant; tags: N-terminal GST; dsDNA, one strand shown. Put shortly:
as §1

Another assay has as its target ELF4 (Homo sapiens, UniProt Q99607 1-663). The note with it: protein: recombinant; tags: N-terminal GST; dsDNA, one strand shown. The method in brief: as §1
The next assay deals with T3, ELK4 (Homo sapiens, UniProt P28324-2 1-405).
T3 sequence: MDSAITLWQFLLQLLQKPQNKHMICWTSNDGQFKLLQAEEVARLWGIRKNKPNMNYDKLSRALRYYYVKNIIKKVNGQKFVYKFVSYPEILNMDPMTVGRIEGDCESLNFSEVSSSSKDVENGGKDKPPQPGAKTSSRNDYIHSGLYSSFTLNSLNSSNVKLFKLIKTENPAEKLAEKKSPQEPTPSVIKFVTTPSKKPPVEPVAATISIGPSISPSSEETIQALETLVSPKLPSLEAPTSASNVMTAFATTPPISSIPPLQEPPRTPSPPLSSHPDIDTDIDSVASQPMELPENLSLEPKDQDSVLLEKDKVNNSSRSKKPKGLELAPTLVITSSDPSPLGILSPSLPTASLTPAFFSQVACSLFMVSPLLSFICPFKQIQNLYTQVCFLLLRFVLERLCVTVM
The note with it: protein: recombinant; tags: N-terminal GST; dsDNA, one strand shown. Put shortly: as §1

The next assay deals with T4, ETV2 (Homo sapiens, UniProt O00321 1-342).
T4 sequence: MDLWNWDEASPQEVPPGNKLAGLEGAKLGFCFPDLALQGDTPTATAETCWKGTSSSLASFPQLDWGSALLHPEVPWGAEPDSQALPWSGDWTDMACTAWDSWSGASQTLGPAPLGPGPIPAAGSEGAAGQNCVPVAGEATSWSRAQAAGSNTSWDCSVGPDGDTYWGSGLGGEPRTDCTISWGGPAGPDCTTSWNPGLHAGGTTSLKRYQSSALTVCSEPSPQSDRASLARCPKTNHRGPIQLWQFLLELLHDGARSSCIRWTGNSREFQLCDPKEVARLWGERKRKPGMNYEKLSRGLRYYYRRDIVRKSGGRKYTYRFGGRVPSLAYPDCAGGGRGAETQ
Conditions: protein: recombinant; tags: N-terminal GST; dsDNA, one strand shown. The method in brief:
as §1

The next assay has as its target T5, ELF3 (Homo sapiens, UniProt P78545 1-371).
T5 sequence: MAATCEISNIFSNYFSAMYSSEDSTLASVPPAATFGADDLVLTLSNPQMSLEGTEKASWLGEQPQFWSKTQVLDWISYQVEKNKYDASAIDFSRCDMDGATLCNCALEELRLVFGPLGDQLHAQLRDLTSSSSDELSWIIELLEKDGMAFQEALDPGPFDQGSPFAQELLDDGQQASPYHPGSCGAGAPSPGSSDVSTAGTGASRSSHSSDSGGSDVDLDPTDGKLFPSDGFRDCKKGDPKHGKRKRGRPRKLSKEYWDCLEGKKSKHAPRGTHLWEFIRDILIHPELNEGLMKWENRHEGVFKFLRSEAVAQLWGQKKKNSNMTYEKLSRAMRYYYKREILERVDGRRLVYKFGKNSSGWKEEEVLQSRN
The note with it: protein: recombinant; tags: N-terminal GST; dsDNA, one strand shown. Put shortly: as §1

Another assay concerns the target CRX (Homo sapiens, UniProt O43186 1-299). Conditions: protein: recombinant; tags: N-terminal GST; dsDNA, one strand shown. The method in brief: as §1
The target of a further assay is ETV1 (Homo sapiens, UniProt P50549 1-477). The note with it: protein: recombinant; tags: N-terminal GST; dsDNA, one strand shown. Put shortly:
as §1

The target in a further assay is T6, ERF (Homo sapiens, UniProt P50548 1-548).
T6 sequence: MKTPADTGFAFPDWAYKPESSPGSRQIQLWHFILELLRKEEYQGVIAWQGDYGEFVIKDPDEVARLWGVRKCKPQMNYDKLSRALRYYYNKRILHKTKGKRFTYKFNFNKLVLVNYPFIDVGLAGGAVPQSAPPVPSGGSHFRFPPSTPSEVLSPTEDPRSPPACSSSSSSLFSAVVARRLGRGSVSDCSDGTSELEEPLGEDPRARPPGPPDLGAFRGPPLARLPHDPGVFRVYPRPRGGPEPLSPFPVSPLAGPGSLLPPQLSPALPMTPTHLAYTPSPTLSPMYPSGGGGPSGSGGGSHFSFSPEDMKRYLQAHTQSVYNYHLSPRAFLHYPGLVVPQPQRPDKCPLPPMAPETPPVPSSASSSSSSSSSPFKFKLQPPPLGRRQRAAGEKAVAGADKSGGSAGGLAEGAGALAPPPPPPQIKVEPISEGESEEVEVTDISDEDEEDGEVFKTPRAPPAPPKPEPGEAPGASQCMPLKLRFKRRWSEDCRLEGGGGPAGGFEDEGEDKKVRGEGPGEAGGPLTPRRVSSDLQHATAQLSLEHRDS
Conditions: protein: recombinant; tags: N-terminal GST; dsDNA, one strand shown. The method in brief: as §1

In the next assay the target is T7, ETV3L (Homo sapiens, UniProt Q6ZN32 1-361).
T7 sequence: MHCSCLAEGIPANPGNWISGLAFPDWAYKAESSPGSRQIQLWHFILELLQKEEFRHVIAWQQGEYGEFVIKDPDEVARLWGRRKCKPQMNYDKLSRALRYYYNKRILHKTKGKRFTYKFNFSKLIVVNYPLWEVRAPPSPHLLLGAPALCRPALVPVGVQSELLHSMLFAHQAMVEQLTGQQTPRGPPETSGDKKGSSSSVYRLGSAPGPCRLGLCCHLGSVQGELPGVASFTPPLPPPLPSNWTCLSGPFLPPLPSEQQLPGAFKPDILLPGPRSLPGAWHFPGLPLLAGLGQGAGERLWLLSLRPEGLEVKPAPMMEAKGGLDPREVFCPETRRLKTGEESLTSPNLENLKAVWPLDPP
Conditions: protein: recombinant; tags: N-terminal GST; dsDNA, one strand shown. The method in brief:
as §1

For another assay, the target named is T8, ETS2 (Homo sapiens, UniProt P15036 1-469).
T8 sequence: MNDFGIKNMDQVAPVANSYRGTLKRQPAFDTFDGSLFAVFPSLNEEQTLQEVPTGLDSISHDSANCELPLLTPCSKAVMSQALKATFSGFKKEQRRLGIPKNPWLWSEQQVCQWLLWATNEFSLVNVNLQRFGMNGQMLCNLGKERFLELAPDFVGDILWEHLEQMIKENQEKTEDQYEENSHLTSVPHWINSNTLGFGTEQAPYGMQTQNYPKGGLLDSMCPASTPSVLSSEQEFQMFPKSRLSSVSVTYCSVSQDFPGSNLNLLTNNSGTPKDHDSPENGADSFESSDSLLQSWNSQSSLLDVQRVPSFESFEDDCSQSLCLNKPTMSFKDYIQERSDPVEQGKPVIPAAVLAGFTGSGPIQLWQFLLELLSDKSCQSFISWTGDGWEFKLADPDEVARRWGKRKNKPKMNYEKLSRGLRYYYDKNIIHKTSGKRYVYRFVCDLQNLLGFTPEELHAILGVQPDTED
The note with it: protein: recombinant; tags: N-terminal GST; dsDNA, one strand shown. The method in brief:
as §1

Another assay concerns the target T9, SPDEF (Homo sapiens, UniProt O95238 1-335).
T9 sequence: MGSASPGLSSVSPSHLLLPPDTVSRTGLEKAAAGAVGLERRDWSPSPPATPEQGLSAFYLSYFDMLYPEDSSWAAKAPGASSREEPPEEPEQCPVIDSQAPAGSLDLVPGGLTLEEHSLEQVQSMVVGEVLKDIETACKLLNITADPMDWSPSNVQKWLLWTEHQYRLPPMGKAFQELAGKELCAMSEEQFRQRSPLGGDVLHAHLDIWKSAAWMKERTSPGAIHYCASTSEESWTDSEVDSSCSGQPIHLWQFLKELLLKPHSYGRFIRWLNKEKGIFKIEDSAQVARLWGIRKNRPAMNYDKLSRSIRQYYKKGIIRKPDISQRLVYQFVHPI
Conditions: protein: recombinant; tags: N-terminal GST; dsDNA, one strand shown. The method in brief:
as §1

Another assay has as its target T10, ETV7 (Homo sapiens, UniProt Q9Y603 1-341).
T10 sequence: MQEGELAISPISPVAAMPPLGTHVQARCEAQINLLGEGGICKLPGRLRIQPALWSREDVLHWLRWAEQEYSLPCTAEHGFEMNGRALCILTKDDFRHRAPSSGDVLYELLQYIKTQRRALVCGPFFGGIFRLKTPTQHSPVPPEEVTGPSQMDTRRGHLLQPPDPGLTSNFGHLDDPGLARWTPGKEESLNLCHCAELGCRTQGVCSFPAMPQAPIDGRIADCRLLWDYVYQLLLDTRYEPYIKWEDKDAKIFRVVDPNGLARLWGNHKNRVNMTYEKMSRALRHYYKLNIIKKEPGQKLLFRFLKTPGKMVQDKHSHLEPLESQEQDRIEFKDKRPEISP
The note with it: protein: recombinant; tags: N-terminal GST; dsDNA, one strand shown. Put shortly: as §1

For another assay, the target named is T11, ELF5 (Homo sapiens, UniProt Q9UKW6-2 1-255).
T11 sequence: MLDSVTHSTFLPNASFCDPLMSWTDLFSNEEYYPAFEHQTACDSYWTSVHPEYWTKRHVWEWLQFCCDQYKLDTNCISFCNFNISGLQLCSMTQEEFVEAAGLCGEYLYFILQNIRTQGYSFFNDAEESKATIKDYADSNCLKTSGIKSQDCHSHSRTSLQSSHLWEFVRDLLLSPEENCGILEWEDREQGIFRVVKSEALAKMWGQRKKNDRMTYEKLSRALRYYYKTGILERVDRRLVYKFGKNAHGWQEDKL
Conditions: protein: recombinant; tags: N-terminal GST; dsDNA, one strand shown. The method in brief: as §1

The target of a further assay is T12, ETV3 (Homo sapiens, UniProt P41162-2 1-143).
T12 sequence: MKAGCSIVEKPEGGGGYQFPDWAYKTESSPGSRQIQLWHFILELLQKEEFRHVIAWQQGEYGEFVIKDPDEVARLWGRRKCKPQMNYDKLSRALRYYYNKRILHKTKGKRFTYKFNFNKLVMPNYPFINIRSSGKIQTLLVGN
Conditions: protein: recombinant; tags: N-terminal GST; dsDNA, one strand shown. Put shortly:
as §1

A further assay has as its target ETV6 (Homo sapiens, UniProt P41212 1-452). The note with it: protein: recombinant; tags: N-terminal GST; dsDNA, one strand shown. Put shortly:
as §1

Chain of CRX (O43186 whole entry): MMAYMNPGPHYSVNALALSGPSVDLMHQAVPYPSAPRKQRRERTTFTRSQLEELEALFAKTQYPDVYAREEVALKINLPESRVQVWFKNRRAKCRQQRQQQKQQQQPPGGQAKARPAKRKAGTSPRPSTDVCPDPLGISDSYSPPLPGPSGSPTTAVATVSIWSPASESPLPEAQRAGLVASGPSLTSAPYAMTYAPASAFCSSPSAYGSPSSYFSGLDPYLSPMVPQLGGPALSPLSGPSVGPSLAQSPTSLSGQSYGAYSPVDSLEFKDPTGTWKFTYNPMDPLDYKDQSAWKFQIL
Chain of ETV1 (P50549 whole entry): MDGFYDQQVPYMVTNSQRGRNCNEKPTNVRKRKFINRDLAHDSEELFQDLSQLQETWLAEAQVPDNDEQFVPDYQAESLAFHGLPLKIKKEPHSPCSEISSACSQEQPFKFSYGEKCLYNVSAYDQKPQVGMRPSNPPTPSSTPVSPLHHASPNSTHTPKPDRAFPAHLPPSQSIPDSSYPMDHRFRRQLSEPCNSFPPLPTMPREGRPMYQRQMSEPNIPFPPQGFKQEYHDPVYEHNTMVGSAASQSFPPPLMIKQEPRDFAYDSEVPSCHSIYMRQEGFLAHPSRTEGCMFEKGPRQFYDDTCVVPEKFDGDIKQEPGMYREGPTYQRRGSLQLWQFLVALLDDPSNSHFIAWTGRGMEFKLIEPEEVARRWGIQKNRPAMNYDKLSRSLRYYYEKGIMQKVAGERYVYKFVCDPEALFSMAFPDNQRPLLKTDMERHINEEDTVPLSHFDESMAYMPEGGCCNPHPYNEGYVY
Chain of ETV5 (P41161 whole entry): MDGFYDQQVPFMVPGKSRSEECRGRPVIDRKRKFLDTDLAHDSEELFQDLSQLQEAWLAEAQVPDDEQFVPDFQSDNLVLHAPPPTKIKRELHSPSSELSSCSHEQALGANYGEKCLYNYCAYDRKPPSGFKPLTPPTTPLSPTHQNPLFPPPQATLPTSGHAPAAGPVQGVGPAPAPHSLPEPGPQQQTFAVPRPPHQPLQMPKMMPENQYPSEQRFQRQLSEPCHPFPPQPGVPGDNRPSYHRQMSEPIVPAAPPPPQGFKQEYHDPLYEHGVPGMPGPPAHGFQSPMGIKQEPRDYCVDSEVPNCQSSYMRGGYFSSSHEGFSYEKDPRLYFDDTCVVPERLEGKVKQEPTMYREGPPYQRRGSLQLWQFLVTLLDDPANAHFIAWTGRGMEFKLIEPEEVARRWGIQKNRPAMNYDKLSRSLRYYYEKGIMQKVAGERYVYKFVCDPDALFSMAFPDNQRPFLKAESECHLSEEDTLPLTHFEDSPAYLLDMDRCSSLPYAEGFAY
Chain of ETV6 (P41212 whole entry): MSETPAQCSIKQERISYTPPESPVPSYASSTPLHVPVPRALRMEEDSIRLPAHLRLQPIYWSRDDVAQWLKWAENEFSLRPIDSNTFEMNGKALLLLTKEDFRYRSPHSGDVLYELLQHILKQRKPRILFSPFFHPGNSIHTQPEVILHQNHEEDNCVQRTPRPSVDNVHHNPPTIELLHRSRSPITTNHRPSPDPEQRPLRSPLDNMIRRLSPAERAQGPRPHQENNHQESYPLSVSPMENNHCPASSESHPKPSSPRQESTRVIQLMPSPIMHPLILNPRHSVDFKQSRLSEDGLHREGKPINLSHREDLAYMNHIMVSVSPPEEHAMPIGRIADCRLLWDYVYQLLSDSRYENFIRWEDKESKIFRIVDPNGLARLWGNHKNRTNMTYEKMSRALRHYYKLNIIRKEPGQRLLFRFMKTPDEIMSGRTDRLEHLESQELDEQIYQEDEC
Chain of ELF4 (Q99607 whole entry): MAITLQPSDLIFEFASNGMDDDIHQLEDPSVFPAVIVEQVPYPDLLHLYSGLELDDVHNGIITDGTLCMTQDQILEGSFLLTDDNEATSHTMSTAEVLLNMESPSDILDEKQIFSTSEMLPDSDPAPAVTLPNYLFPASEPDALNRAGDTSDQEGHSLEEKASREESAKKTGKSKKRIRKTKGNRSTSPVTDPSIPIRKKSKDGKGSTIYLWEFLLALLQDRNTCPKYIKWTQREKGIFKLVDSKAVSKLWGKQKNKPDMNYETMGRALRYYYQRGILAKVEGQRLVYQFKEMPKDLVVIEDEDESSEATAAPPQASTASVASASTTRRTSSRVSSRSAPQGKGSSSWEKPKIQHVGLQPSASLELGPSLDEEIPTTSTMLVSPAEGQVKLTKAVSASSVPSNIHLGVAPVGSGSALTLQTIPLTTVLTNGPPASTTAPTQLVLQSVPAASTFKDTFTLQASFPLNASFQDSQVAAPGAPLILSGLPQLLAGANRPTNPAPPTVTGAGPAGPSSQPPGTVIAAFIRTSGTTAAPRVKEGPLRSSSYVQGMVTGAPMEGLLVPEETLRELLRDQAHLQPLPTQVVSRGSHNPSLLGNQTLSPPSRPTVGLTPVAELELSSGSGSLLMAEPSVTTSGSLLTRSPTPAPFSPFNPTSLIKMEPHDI
Chain of HSF1 (Q00613 whole entry): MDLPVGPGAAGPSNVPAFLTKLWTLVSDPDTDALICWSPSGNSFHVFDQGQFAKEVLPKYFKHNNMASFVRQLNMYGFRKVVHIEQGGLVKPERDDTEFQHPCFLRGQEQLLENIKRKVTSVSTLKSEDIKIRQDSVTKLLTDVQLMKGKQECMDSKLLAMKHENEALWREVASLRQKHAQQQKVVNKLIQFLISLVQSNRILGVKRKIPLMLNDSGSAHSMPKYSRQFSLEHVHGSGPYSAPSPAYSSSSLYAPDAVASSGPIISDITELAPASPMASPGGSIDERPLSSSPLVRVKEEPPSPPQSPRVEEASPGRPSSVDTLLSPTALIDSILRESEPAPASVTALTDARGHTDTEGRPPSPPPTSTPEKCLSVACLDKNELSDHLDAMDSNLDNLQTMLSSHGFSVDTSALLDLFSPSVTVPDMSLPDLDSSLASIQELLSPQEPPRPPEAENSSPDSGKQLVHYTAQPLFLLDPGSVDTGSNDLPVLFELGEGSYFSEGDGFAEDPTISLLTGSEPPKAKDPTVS

In the case of CTAGCT, the binding signal is 1.29 fold enrichment (6-mer frequency, TF over GST control) in the assay with FEV; 1.31 fold enrichment (6-mer frequency, TF over GST control) in the assay with ETV5; 1.53 fold enrichment (6-mer frequency, TF over GST control) with HSF1; 1.59 fold enrichment (6-mer frequency, TF over GST control) in the assay with SPIC; 1.29 fold enrichment (6-mer frequency, TF over GST control) with ELF4; 1.35 fold enrichment (6-mer frequency, TF over GST control) in the assay with ELK4. Besides, the binding signal with ETV2 was 1.31 fold enrichment (6-mer frequency, TF over GST control); with ELF3, 1.07 fold enrichment (6-mer frequency, TF over GST control); with CRX, 1.31 fold enrichment (6-mer frequency, TF over GST control); with ETV1, 1.24 fold enrichment (6-mer frequency, TF over GST control); in the assay with ERF it was 1.21 fold enrichment (6-mer frequency, TF over GST control); in the assay with ETV3L it was 1.29 fold enrichment (6-mer frequency, TF over GST control). Moreover, the binding signal in the assay with ETS2 is 1.25 fold enrichment (6-mer frequency, TF over GST control); with SPDEF, 1.27 fold enrichment (6-mer frequency, TF over GST control); in the assay with ETV7, 1.33 fold enrichment (6-mer frequency, TF over GST control); with ELF5 it was 1.27 fold enrichment (6-mer frequency, TF over GST control); with ETV3, 1.24 fold enrichment (6-mer frequency, TF over GST control); with ETV6 it was 1.32 fold enrichment (6-mer frequency, TF over GST control).
